Laboratory results reported in PubChem BioAssay AID1159580 (chemical genetic matrix, 2015).
“And” between values parts separate entries of the source, which are not always exact repeats. Equal entries are not always repeated. About 2,000 (36%) of roughly 5,500 compounds were called active. About 18% were inconclusive and are not listed. Rule as the data show it: active = normalized growth mostly below about 0.91 (no sharp cut-off); inconclusive = no clear call, values can overlap the other calls; inactive = mostly above about 0.92. The list shows a part of the results.

Assay: chemical genetic growth profiling, strain panel (AID 1159580);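 also: tested at 20 µM; growth read once vehicle control cultures reached saturation at 30 °C; 1 = growth at the plate median or of vehicle wells; lower values mean less growth of the strain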
Details: S. cerevisiae deletion strains, growth OD

Measured: normalized growth

O=C1NCC2(CCN(CCc3ccccc3)CC2)O1
inactive: locus YAL013W, strain DEP1, active compounds read low 1.02 | locus YAL021C, strain ccr4, active compounds read low 0.973 | locus YAL026C, strain drs2, active compounds read low 0.99 | locus YAL030W, strain snc1, active compounds read low 1 | locus YAL040C, strain CLN3, active compounds read low 1 | locus YBL061C, strain skt5, active compounds read low 0.983 | locus YBR009C, strain hhf1, active compounds read low 0.992 | locus YBR021W, strain FUR4, active compounds read low 1.01 | locus YBR023C, strain chs3, active compounds read low 0.993 | locus YBR171W, strain sec66, active compounds read low 0.99 | locus YBR229C, strain ROT2, active compounds read low 1.01 | locus YBR231C, strain swc5, active compounds read low 0.985 | locus YBR279W, strain paf1, active compounds read low 1.01 | locus YCL011C, strain gbp2, active compounds read low 1.01 | locus YCL016C, strain dcc1, active compounds read low 1.02 | locus YCL029C, strain bik1, active compounds read low 1 | locus YCL061C, strain MRC1 (second series), active compounds read low 1.01 | locus YCL069W, strain vba3, active compounds read low 0.982 | locus YCR088W, strain abp1, active compounds read low 1.01 | locus YDL005C, strain med2, active compounds read low 0.987 | locus YDL035C, strain GPR1, active compounds read low 1.01 | locus YDL040C, strain nat1, active compounds read low 0.996 | locus YDL074C, strain BRE1, active compounds read low 1.02 | locus YDL101C, strain DUN1, active compounds read low 1.02 | locus YDL134C, strain PPH21, active compounds read low 1 | locus YDL185W, strain tfp1, active compounds read low 1.01 | locus YDL192W, strain arf1, active compounds read low 1.01 | locus YDR001C, strain nth1, active compounds read low 0.99 | locus YDR069C, strain doa4, active compounds read low 0.983 | locus YDR101C, strain arx1, active compounds read low 0.994 | locus YDR137W, strain rgp1, active compounds read low 0.989 | locus YDR150W, strain NUM1, active compounds read low 1 | locus YDR159W, strain sac3, active compounds read low 0.989 | locus YDR162C, strain NBP2, active compounds read low 1.01 | locus YDR195W, strain ref2 0.973 | locus YDR297W, strain sur2, active compounds read low 1 | locus YDR318W, strain mcm21, active compounds read low 1.01 | locus YDR334W, strain swr1, active compounds read low 0.983 | locus YDR335W, strain msn5, active compounds read low 0.971 | locus YDR363W, strain ESC2, active compounds read low 1 | locus YDR388W, active compounds read low 1 | locus YDR392W, strain spt3, active compounds read low 1.02 | locus YDR502C, strain sam2, active compounds read low 0.995 | locus YEL003W, strain gim4, active compounds read low 0.99 | locus YEL037C, strain rad23, active compounds read low 0.982 | locus YEL061C, strain CIN8 (second series), active compounds read low 0.978 | locus YEL061C, strain CIN8, active compounds read low 1 | locus YER002W, strain NOP16, active compounds read low 1.01 | locus YER015W, strain faa2, active compounds read low 1 | locus YER016W, strain bim1, active compounds read low 1.01 | locus YER110C, active compounds read low 1 | locus YER111C, strain swi4, active compounds read low 0.992 | locus YER155C, strain BEM2 (second series), active compounds read low 0.996 | locus YER155C, strain BEM2, active compounds read low 1 | locus YER167W, strain BCK2, active compounds read low 1 | locus YFR010W, strain ubp6, active compounds read low 0.965 | locus YGL078C, strain dbp3, active compounds read low 0.994 | locus YGL086W, strain mad1, active compounds read low 0.993 | locus YGL167C, strain pmr1, active compounds read low 0.982 | locus YGL173C, strain kem1, active compounds read low 0.979 | locus YGL227W, strain vid30, active compounds read low 1 | locus YGL240W, strain doc1, active compounds read low 0.969 | locus YGL248W, strain PDE1, active compounds read low 1.01 | locus YGL253W, strain hxk2, active compounds read low 0.982 | locus YGR078C, strain PAC10, active compounds read low 1.01 and 1.02 | locus YGR135W, strain pre9, active compounds read low 0.999 | locus YGR229C, strain SMI1, active compounds read low 1 | locus YGR252W, strain gcn5, active compounds read low 0.944 | locus YHR013C, strain ard1, active compounds read low 0.974 | locus YHR027C, strain rpn1, active compounds read low 1 | locus YHR030C, strain SLT2, active compounds read low 1.01 and 0.988 | locus YHR079C, strain IRE1 (second series), active compounds read low 1.01 | locus YHR079C, strain IRE1, active compounds read low 0.979 | locus YHR094C, strain hxt1, active compounds read low 1 | locus YHR129C, strain ARP1, active compounds read low 1.02 | locus YHR142W, strain chs7, active compounds read low 0.966 | locus YHR200W, strain rpn10, active compounds read low 0.994 | locus YIL066C, strain RNR3, active compounds read low 1.01 | locus YIL073C, strain SPO22, active compounds read low 1.01 | locus YIL125W, strain kgd1, active compounds read low 0.998 | locus YIR030C, strain dcg1, active compounds read low 0.994 | locus YJL092W, strain hpr5, active compounds read low 0.997 | locus YJL095W, strain BCK1 (second series), active compounds read low 0.993 | locus YJL095W, strain BCK1, active compounds read low 1.04 and 0.982 | locus YJL115W, strain asf1, active compounds read low 0.976 | locus YJL129C, strain trk1, active compounds read low 0.967 | locus YJL134W, strain LCB3, active compounds read low 1.01 | locus YJL154C, strain vps35, active compounds read low 1 | locus YJL164C, strain tpk1, active compounds read low 1.01 | locus YJL166W, strain qcr8, active compounds read low 0.997 | locus YJL168C, strain set2, active compounds read low 1.01 | locus YJL187C, strain SWE1 (second series), active compounds read low 1.02 | locus YJR043C, strain POL32, active compounds read low 1.02 | locus YJR066W, strain TOR1, active compounds read low 0.913 | locus YJR075W, strain HOC1, active compounds read low 1 and 0.995
